PubChem BioAssay
Active and inactive are the calls of the source.

Tested on: not listed separately
Test: budding yeast growth modifiers under rapamycin – strain BY4716, OD600, 96 h, primary screen (AID 1091); further: test concentration not given here
Settings: S. cerevisiae BY4716 + rapamycin, higher = more signal, called active from +8 up or from −8 down

Row | Structure (SMILES) | z-score
1 | C=C[C@H](C)[C@H](OC(=O)Nc1ccc(SC)cc1)c1ccc(O)c2ccccc12 | -2.22 (inactive)
2 | COC(=O)C(CC#Cc1ccc2c(c1)[C@]1(C(=O)N2)[C@H](C(=O)N2CCc3cc(OC)c(OC)cc3C2)[C@H]2C(=O)O[C@H](c3ccccc3)[C@H](c3ccccc3)N2[C@@H]1c1ccc(OCCO)cc1)C(=O)OC | 5.29 (inactive)
3 | COC(=O)[C@@]1(Cc2ccc(OC)cc2)[C@H]2c3cc(C(=O)N4CCCC4)n(CCc4ccc(O)c(OC)c4)c3C[C@H]2CN1C(=O)c1ccccc1 | 0.0019 (inactive)
4 | O=C1N(CCS(=O)(=O)c2ccccc2)Cc2ccccc2C[C@@]12COC(c1ccc(OCCCO)cc1)=N2 | 3.45 (inactive)
5 | CC(C)C[C@H]1NC(=O)[C@H](C)NC(=O)[C@@]23C(=O)N[C@@H](Cc4ccccc4)C2[C@H](C)[C@@]2(C)O[C@H]2C3/C=C/C/C=C\CNC1=O (stereo not given in full) | -1.07 (inactive)
6 | COc1ccc([Si](C)(C)[C@H]2[C@H](CC(=O)N3CCC[C@H]3CO)O[C@@]3(C(=O)N(Cc4ccc(N5C(=O)c6cccc7cccc5c67)cc4)c4ccccc43)[C@@H]2C)cc1 | -0.403 (inactive)
7 | COc1cccc(C)c1NC(=O)O[C@H]1[C@H](OC(=O)Nc2ccccc2)[C@H](OC(=O)Nc2ccccc2)[C@@H](OC)O[C@@H]1CO | 3.23 (inactive)
8 | C=CCC(OC(C)=O)[C@@H]1[C@@H](N(Cc2ccc(-c3ccccc3)cc2)C(=O)c2cccc3ccccc23)c2cc(OCCCO)ccc2N1C(=O)c1ccc2ccccc2n1 (stereo not given in full) | -0.291 (inactive)
9 | O=C1O[C@H](c2ccccc2)[C@H](c2ccccc2)N2[C@H]1[C@@H](C(=O)N1CCN(c3ncccn3)CC1)[C@]1(C(=O)Nc3ccc(C#CCCO)cc31)[C@H]2c1ccc(OCCO)cc1 | 4.15 (inactive)
10 | COC(=O)[C@@]1(Cc2ccccc2N=[N+]=[N-])N=C(c2ccc(OCCCO)cc2)O[C@H]1c1ccccc1 | 23 (active)

Molecular target: Torsin-1A-interacting protein 2 (Homo sapiens) (UniProt Q8NFQ8)
Test: small molecules binding lysate-expressed LULL1 – cell lysate, human LULL1 lysate, 635/667 nm fluorescence, primary screen (AID 1092);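 further: probe is lysate of COS7 cells overexpressing human LULL1; score merges per-feature 667 nm fluorescence with signal-to-noise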
Settings: small-molecule microarray, hLULL1 lysate binding, 635 nm fluorescence; higher = more signal

Sequence of Torsin-1A-interacting protein 2 (Homo sapiens) (Q8NFQ8 whole entry, looked up): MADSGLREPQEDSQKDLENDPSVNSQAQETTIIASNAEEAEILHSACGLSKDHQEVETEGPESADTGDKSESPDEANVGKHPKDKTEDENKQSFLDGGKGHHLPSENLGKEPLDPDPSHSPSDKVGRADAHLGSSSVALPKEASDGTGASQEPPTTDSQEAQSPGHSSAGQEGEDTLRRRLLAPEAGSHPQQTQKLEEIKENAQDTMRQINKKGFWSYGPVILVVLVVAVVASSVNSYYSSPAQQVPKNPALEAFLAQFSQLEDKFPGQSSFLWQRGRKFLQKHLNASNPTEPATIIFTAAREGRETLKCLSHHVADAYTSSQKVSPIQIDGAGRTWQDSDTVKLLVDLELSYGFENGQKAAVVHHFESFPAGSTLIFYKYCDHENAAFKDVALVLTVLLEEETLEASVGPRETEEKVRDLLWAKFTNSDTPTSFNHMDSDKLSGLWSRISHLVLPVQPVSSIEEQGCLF

Row | Structure (SMILES) | composite z-score
11 | COCC(=C=CC[C@@H](O)c1ccccc1OCCO)C[C@@H](O)c1ccccn1 | 2.97
12 | COc1ccc([Si](C)(C)[C@H]2[C@H](CCO)O[C@@]3(C(=O)N(Cc4cccc(N5CCOC5=O)c4)c4ccccc43)[C@@H]2C)cc1 | 2.39
13 | COC(=O)C(CC#Cc1ccc2c(c1)[C@]1(C(=O)N2)[C@H](C(=O)N2CCc3cc(OC)c(OC)cc3C2)[C@H]2C(=O)O[C@H](c3ccccc3)[C@H](c3ccccc3)N2[C@@H]1c1ccc(O)cc1)C(=O)OC | 2.83
14 | COc1ccc([Si](C)(C)[C@H]2[C@H](CCn3cc(CCO)nn3)O[C@@]3(C(=O)N(Cc4cccc(N5C(=O)c6cccc7cccc5c67)c4)c4ccccc43)[C@@H]2C)cc1 | 2.2
15 | C[C@H]1ON(c2ccccc2)[C@@H](c2ccccc2)[C@@H]1C(=O)N1C(=O)OC[C@@H]1c1ccccc1 | 0.352
16 | COc1ccc(C#Cc2ccc3c(c2)[C@]2(C(=O)N3)[C@H](C(=O)O)[C@H]3C(=O)O[C@H](c4ccccc4)[C@H](c4ccccc4)N3[C@@H]2c2ccc(OCCO)cc2)cc1 | 2.37
17 | C=CCC(OC(C)=O)[C@@H]1[C@@H](N(Cc2ccc(-c3ccccc3)cc2)C(=O)Cc2ccc(OC)cc2)c2cc(OCCCO)ccc2N1C(=O)c1ccc(-c2ccccc2)cc1 (stereo not given in full) | 0.182
18 | Cc1ccc(S[C@]2(C(=O)NCC(C)C)CC(=O)N(C3CCCCC3)[C@@H]2c2ccc(CO)cc2I)cc1 | 2.59
19 | COC(=O)C(CC#Cc1ccc2c(c1)[C@]1(C(=O)N2)[C@H](c2ccc(OCCO)cc2)N2[C@H](c3ccccc3)[C@H](c3ccccc3)OC(=O)[C@H]2[C@@H]1C(=O)O)C(=O)OC | 3.1
20 | [N-]=[N+]=NCc1ccccc1C[C@@]1(C(=O)NCCN2CCOCC2)N=C(c2ccc(OCCCO)cc2)O[C@@H]1c1ccccc1CN=[N+]=[N-] | 2.84
21 | C[C@]12C(=O)N(CCCO)[C@@H]3C(=O)N(c4ccc(Cl)cc4)CC=CC31O[C@@H]1/C=C\CCCOC(=O)C12 (stereo not given in full) | 3.16
22 | CCCCC(O)C1C=CC2C(=O)N(Cc3ccccc3)C(=O)C2N1n1cnnc1 (stereo not given) | 2.57
23 | Cc1ccccc1C(O)C1C=CC2C(=O)N(C)C(=O)C2N1Nc1ccc([N+](=O)[O-])cc1[N+](=O)[O-] (stereo not given) | 3.45
24 | COCCOC(=O)N1C(=O)[C@@]2(c3cc(C#Cc4ccc(OC)cc4)ccc31)[C@H](C(=O)N1CCc3cc(OC)c(OC)cc3C1)[C@H]1C(=O)O[C@H](c3ccccc3)[C@H](c3ccccc3)N1[C@@H]2c1ccc(OCCO)cc1 | 1.32
25 | O=c1c2ccc(Br)cc2nc(-c2ccccc2)n1Cc1cccc(O)c1 | 1.86
26 | Cc1ccc(S[C@]2(C(=O)NCCN3CCOCC3)CC(=O)N(C3Cc4ccccc4C3)[C@@H]2c2ccc(CO)cc2)cc1 | 2.77
27 | C=CC[C@@]1(C(=O)NCCN2CCOCC2)N=C(c2ccc(OCCCO)cc2)O[C@@H]1c1ccccc1 | 3.01
28 | C[C@H]1NC(=O)C([C@@H](C)OCc2ccccc2)NC(=O)[C@@]23C(=O)N[C@@H](Cc4ccccc4)C2[C@H](C)[C@@]2(C)O[C@H]2C3/C=C/CC/C=C/CNC1=O (stereo not given in full) | -0.147

Row | Structure (SMILES) | composite z-score
29 | C/C=C/[C@@H](CCn1cc([C@H](O)c2ccccc2)nn1)[Si](C)(C)c1ccc(OC)cc1 | 1.33
30 | CCCC=C(CCC)[C@@H](NC(=O)Cc1ccccc1)c1ccc(C(=O)OC)cc1 | 1.54
31 | C=C(COC)/C(=C/C[C@@H](OC(=O)c1ccncc1)c1cccc(OCCO)c1)c1cc(C(=O)OC)ccc1OC | 0.512
32 | COc1cc(NN2C(C(O)c3ccc(I)cc3)C=CC3C(=O)N(C)C(=O)C32)cc(OC)c1OC (stereo not given) | 2.75
33 | COCCCNC(=O)[C@@]1(Cc2ccccc2CN=[N+]=[N-])N=C(c2ccc(OCCCO)cc2)O[C@H]1c1ccccc1N=[N+]=[N-] | 2.67
34 | O=C(CS)NCCCCCNC(=O)[C@@H]1C[C@@H]2C(=O)N3CCC[C@H]3C(=O)N2[C@@H]1c1ccc(O)cc1 | 2.81
35 | Cc1cc(C)c(C(O)C2C=CC3C(=O)N(c4ccccc4)C(=O)C3N2Nc2ccc([N+](=O)[O-])cc2)c(C)c1 (stereo not given) | 3.73
36 | C=C[C@H](C)[C@H](OC(=O)Nc1ccc(SC)cc1)c1ccc(O)c2ccccc12 | 0.803
37 | COC(=O)C(CC#Cc1ccc2c(c1)[C@]1(C(=O)N2)[C@H](C(=O)N2CCc3cc(OC)c(OC)cc3C2)[C@H]2C(=O)O[C@H](c3ccccc3)[C@H](c3ccccc3)N2[C@@H]1c1ccc(OCCO)cc1)C(=O)OC | 2.82
38 | COC(=O)[C@@]1(Cc2ccc(OC)cc2)[C@H]2c3cc(C(=O)N4CCCC4)n(CCc4ccc(O)c(OC)c4)c3C[C@H]2CN1C(=O)c1ccccc1 | 2.6
39 | O=C1N(CCS(=O)(=O)c2ccccc2)Cc2ccccc2C[C@@]12COC(c1ccc(OCCCO)cc1)=N2 | 3.04
40 | CC(C)C[C@H]1NC(=O)[C@H](C)NC(=O)[C@@]23C(=O)N[C@@H](Cc4ccccc4)C2[C@H](C)[C@@]2(C)O[C@H]2C3/C=C/C/C=C\CNC1=O (stereo not given in full) | 2.44
41 | COc1ccc([Si](C)(C)[C@H]2[C@H](CC(=O)N3CCC[C@H]3CO)O[C@@]3(C(=O)N(Cc4ccc(N5C(=O)c6cccc7cccc5c67)cc4)c4ccccc43)[C@@H]2C)cc1 | 2.5
42 | COc1cccc(C)c1NC(=O)O[C@H]1[C@H](OC(=O)Nc2ccccc2)[C@H](OC(=O)Nc2ccccc2)[C@@H](OC)O[C@@H]1CO | 3.35
43 | C=CCC(OC(C)=O)[C@@H]1[C@@H](N(Cc2ccc(-c3ccccc3)cc2)C(=O)c2cccc3ccccc23)c2cc(OCCCO)ccc2N1C(=O)c1ccc2ccccc2n1 (stereo not given in full) | 0.53
44 | O=C1O[C@H](c2ccccc2)[C@H](c2ccccc2)N2[C@H]1[C@@H](C(=O)N1CCN(c3ncccn3)CC1)[C@]1(C(=O)Nc3ccc(C#CCCO)cc31)[C@H]2c1ccc(OCCO)cc1 | 3.13
45 | COC(=O)[C@@]1(Cc2ccccc2N=[N+]=[N-])N=C(c2ccc(OCCCO)cc2)O[C@H]1c1ccccc1 | 1.21
